# Laboratory results taken from the supplement of paper PMC8728848.
# Only a selection was taken, and the strongest signals are over-represented in it overall.
# Tests used:
# Assay in all cases: glycan array binding signal (z-score within array); higher = stronger binding
# Conditions in all cases: glycan notation: IUPAC condensed, linker removed
# [1] = target: GalNAc(a1-3)GalNAc(b1-3)Gal(a1-4)Gal(b1-4)GlcNAc
# Outline: (§1)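 Negative Z-scores can be read as non-binding. The Z-score is calculated within each array and then averaged across arrays of one protein sequence at different concentrations or buffers and across linkers. Arrays, 3228 in all, were curated from the Consortium for Functional Glycomics database and kept only where the protein sequence was available.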
# [2] = target: GlcA(b1-3)GlcNAc
# Outline: as §1
# [3] = target: GlcNAc(a1-4)Gal(b1-3)GlcNAc
# Outline: as §1
# [4] = target: GlcNAc(a1-4)Gal(b1-4)GalNAc
# Outline: as §1
# [5] = target: Kdn(a2-3)Gal(b1-4)GlcNAc
# Outline: as §1
# [6] = target: Man(a1-2)Man(a1-6)[Man(a1-3)]Man(a1-6)[Man(a1-2)Man(a1-2)Man(a1-3)]Man(b1-4)GlcNAc(b1-4)GlcNAc
# Outline: as §1
# [7] = target: Neu5Ac(a2-3)Gal(b1-3)GalNAc
# Outline: as §1
# [8] = target: Neu5Ac(a2-3)Gal(b1-3)GalNAc(b1-4)[Neu5Ac(a2-8)Neu5Ac(a2-3)]Gal(b1-4)Glc
# Outline: as §1
# [9] = target: Neu5Ac(a2-6)Gal(b1-3)GlcNAc(b1-3)[Gal(b1-4)GlcNAc(b1-6)]Gal(b1-4)Glc
# Outline: as §1
# [10] = target: Neu5Ac(a2-6)GalNAc
# Outline: as §1
# [11] = target: Neu5Ac(b2-6)Gal(b1-4)GlcNAc
# Outline: as §1
binder,measurement,setting,value
"AFL (Aspergillus fumigatus), Q4WW81 (protein) STPGAQQVLFRTGIAAVNLTNHLRVYFQDVYGSIRESLYEGSWANGTEKNVIGNAKLGSPVAATSKELKHIRVYTLTEGNTLQEFAYDSGTGWYNGGLGGAKFQVAPYSRIAAVFLAGTDALQLRIYAQKPDNTIQEYMWNGDGWKEGTNLGGALPGTGIGATSFRYTDYNGPSIRIWFQTDDLKLVQRAYDPHKGWYPDLVTIFDRAPPRTAIAATSFGAGNSSIYMRIYFVNSDNTIWQVCWDHGKGYHDKGTITPVIQGSEVAIISWGSFANNGPDLRLYFQNGTYISAVSEWVWNRAHGSQLGRSALPPA",glycan array binding signal (z-score),[1],-0.377
same,glycan array binding signal (z-score),[2],-0.361
same,glycan array binding signal (z-score),[3],-0.377
same,glycan array binding signal (z-score),[4],-0.384
same,glycan array binding signal (z-score),[5],-0.381
same,glycan array binding signal (z-score),[6],-0.376
same,glycan array binding signal (z-score),[7],-0.385
same,glycan array binding signal (z-score),[8],-0.382
same,glycan array binding signal (z-score),[9],-0.383
same,glycan array binding signal (z-score),[10],-0.383
same,glycan array binding signal (z-score),[11],-0.388
